Reference: ChEMBL document CHEMBL3988442, “University of Dundee, Small-Polar-MMV Screening Library” (2021)
Among all 48,000 compounds or so, about 13,000 (27%) showed an effect of 50% or more. Some of the results follow.

tested on: Wolbachia pipientis; assay: Anti-Wolbachia Cell-Based Screen; format: functional; design: scale not given: in the data most compounds retested in dose-response had high values; settings: 5 µM

| SMILES | Percent Effect |
| --- | --- |
| CCn1ncc2c1CCCC2NCc1ccc(C)s1 (stereo not drawn) | -6.275% |
| c1cnc(N2CCCC(c3n[nH]c4ncccc34)C2)nc1 (stereo not drawn) | 152.2% |
| O=C(N1CCOCC1)N1CCc2ncnc(NC3CC3)c2CC1 | 0.5236% |
| Nc1ncc(CN2C[C@H](C3CC3)[C@@H](N)C2)cn1 | -6.254% |
| Cn1cccc1C(=O)N1CCCC2(CCN(CCN3CCCC3)C2=O)C1.O=C(O)C(F)(F)F (stereo not drawn) | -2.422% |
| CN(C)CCCN(CCC#N)C(=O)Nc1ccc2[nH]ccc2c1 | -1.012% |
| C[C@@H]1CN(C2CCN(Cc3cnc(-c4cccs4)nc3)CC2)C[C@H](C)O1 | -8.003% |
| Cc1oc(CNC(=O)Cc2cccc(OC(F)F)c2)cc1C(=O)O | 1.075% |
| CS(=O)(=O)N1CCCC12CCCN(C(=O)c1ccnnc1)C2 (stereo not drawn) | 0.7841% |
| Cc1cc(C(=O)N2C[C@H]3CCC[C@@]3(CO)C2)c2ccc(F)cc2n1 | -33.96% |
| COc1ccc(SC(C)C(=O)N2CCC(O)CC2)cc1 (stereo not drawn) | 1.982% |
| CCS(=O)(=O)N1CCC2(CCN(C(=O)c3cccs3)CC2)CC1 | 97.57% |
| CC(C)(C)c1nnc(CN2CCOC(Cn3cccn3)C2)o1 (stereo not drawn) | -7.281% |
| Cc1nc(CN(C)C2CCN(CCc3ccccn3)C2)no1 (stereo not drawn) | 113.1% |
| CC(C)SCc1cccc(NC(=O)NC(C)c2nc[nH]n2)c1 (stereo not drawn) | -14.93% |
| CNS(=O)(=O)c1cccc(C(C)NCc2ccc(F)c(F)c2)c1 (stereo not drawn) | 18.96% |
| CC(C)(C)NC(=O)CN1CCN(C(=O)Nc2ccc(F)cc2F)CC1 | 10.15% |

| SMILES | Percent Effect |
| --- | --- |
| CC(C)N(CC(N)=O)Cc1csc(-c2ncccn2)n1 | 8.567% |
| CCOCCN1C[C@H](c2cccc(OC)c2)[C@@H](N)C1 | -6.771% |
| CC(C)(C)n1ncc2c(=O)n(CC(=O)NCc3ccccc3)cnc21 | 3.953% |
| CN(C)CCN1CC(C(=O)NCc2ccc(C#N)cc2)CC1=O (stereo not drawn) | -12.86% |
| O=C1CCc2cc(OCCN3CCc4cncnc4C3)ccc2N1 | 28.97% |
| O=C1CN(S(=O)(=O)CC(F)(F)F)CC(O)CN1CCCc1ccccc1 (stereo not drawn) | 73.93% |
| CN(C)CC1CN(Cc2coc(-c3ccccc3Cl)n2)CCO1 (stereo not drawn) | -0.3444% |
| CCn1ncc(S(=O)(=O)N[C@@H]2CC[C@@H](n3ccnc3C)[C@@H]2O)c1C | 115.7% |
| CC(=O)NCC(Cc1cccc(F)c1)n1cccc1 (stereo not drawn) | 7.369% |
| Cc1cccc(-c2nc(CNC3CCc4nc(C)nn4C3)no2)c1 (stereo not drawn) | 111% |
| CSCc1nc(C(C)(C)NC(=O)OC(C)(C)C)no1 | 6.132% |
| Cc1ccc(CN2CCC(n3cc(CN4CCC(O)CC4)nn3)CC2)s1 | -6.735% |
| CCn1ncc2c1C(COC)N(C(=O)Cc1cccs1)CC2 (stereo not drawn) | 110.7% |
| CCNc1cc2c(nn1)CCN(C(=O)Cc1c(C)noc1C)C2 | -1.817% |
| Cc1nn(C)c(C)c1-c1c(-c2ccccc2)ncn1[C@H](CO)C(=O)O | -8.389% |
| O=C(COC1CCCC1)N1CCCC1c1noc(C2CC2)n1 (stereo not drawn) | -26.64% |
